In PubChem BioAssay (NCI) one finds growth inhibition data, which are given here for 39 compounds.

Assay [1] is described as follows: NCI Yeast Anticancer Drug Screen. Data for the rad50 strain (AID 155).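 Note: 0% = growth of vehicle-only cultures of the same strain.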 Particulars: S. cerevisiae rad50 strain growth inhibition; at 50.0 µM; stronger effect = higher value. Put shortly: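 Genetically altered yeast (DNA repair pathway); compound treatment; growth inhibition vs vehicle ctrl.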
Assay [2] in a line: NCI Yeast Anticancer Drug Screen. Data for the mec2-1 strain (AID 157). Particulars: S. cerevisiae mec2-1 strain, at 50.0 µM, stronger effect = higher value. Put shortly: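 Cells of the genetically defined mec2-1 yeast strain are incubated with test compound. Inhibition of growth is calculated against vehicle-treated controls.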
A short description of assay [3]: NCI Yeast Anticancer Drug Screen. Data for the sgs1 mgt1 strain (AID 161).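 Note: 0% = growth of cultures given vehicle only.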 Particulars: S. cerevisiae sgs1 mgt1 strain, at 50.0 µM, stronger effect = higher value. Put shortly: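 Mutant yeast exposed to compound; growth scored against vehicle-only wells.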
A short description of assay [4]: NCI Yeast Anticancer Drug Screen. Data for the cln2 rad14 strain (AID 165).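 Note: 0% = growth equal to vehicle treated cultures.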 Particulars: S. cerevisiae cln2 rad14 strain, at 50.0 µM, stronger effect = higher value. Put shortly:
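The screen exposed genetically defined yeast (cln2 rad14) to test compounds and scored growth inhibition relative to vehicle-treated controls.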

A short description of assay [5]: NCI Yeast Anticancer Drug Screen. Data for the bub3 strain (AID 167). The following applies: S. cerevisiae bub3 mutant strain, at 50.0 µM, stronger effect = higher value. Put shortly:
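Yeast carrying a defined mutation is treated with each compound, and growth is compared with that of vehicle-exposed cells to give inhibition.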

Assay [6] is described as follows: NCI Yeast Anticancer Drug Screen. Data for the mlh1 rad18 strain (AID 175). Particulars: S. cerevisiae mlh1 rad18 strain growth inhibition; at 50.0 µM; stronger effect = higher value. Put shortly:
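Compound-treated yeast growth, normalised to vehicle controls. Strain bears defined DNA repair mutations.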

Compounds without any hit were thinned out: in the full panel of roughly 79,000, 15% have a hit. A number with no mark means an inactive call. Activity calls are given as the source filed them. Cut-off read from the data, not from the text of the source: active = growth inhibition above about 70%; inactive = the rest.

On to `CC(=O)CC(C)(C)NNC(N)=S`, for which the growth inhibition in assay [1] was 1.45%; in assay [2], 0.7%; in assay [3], 14.3%; in assay [4] it was -21.6%; in assay [5], -4.2%; in assay [6] it was 22.2%.

For the compound `Cc1ccc2c(c1)nc(N)n[n+]2[O-]`, the growth inhibition is 2.85% in assay [1]; -14.7% in assay [2]; -3.4% in assay [3]; 3.25% in assay [4]; -8.95% in assay [5]; -39.5% in assay [6].

`CC(C)NC(=O)C1C2CCC(CC2)C1C(=O)NC(C)C` (centres undefined): the growth inhibition in assay [1] was 0.95%; in assay [2] it was 34.6%; in assay [3], -4%; in assay [4], -3.3%; in assay [5], 17.7%; in assay [6] it was 0.35%.

For the compound `COc1cc(C2=N/C(=C\c3cc(Br)cc(Br)c3O)C(=O)O2)cc(OC)c1OC`, the growth inhibition in assay [1] was 83.2% (active); in assay [2] it was 94.5% (active); in assay [3], 88.2% (active); in assay [4], 98.7% (active); in assay [5] it was 98.5% (active); in assay [6], 92.3% (active).

Consider `CO[C@H]1C=C[C@]23c4cc5c(cc4CN(CC2O)[C@@H]3C1)OCO5` (some centres undefined), for which the growth inhibition was 8.65% in assay [1]; -11.7% in assay [2]; 26.4% in assay [3]; 12.6% in assay [4]; 2.55% in assay [5]; -20.9% in assay [6].

Consider `O=C1c2ccccc2C(=O)c2c(O)c(Cc3ccccc3)cc(O)c21`, for which the growth inhibition in assay [1] is 4.75%; in assay [2], 11.9%; in assay [3] it was 2.2%; in assay [4], 14.5%; in assay [5], 10.2%; in assay [6], 4%.

As to `CCOS(=O)(=O)CC(C)C(C)C` (centres undefined), the growth inhibition in assay [1] was 4.75%; in assay [2], -17.3%; in assay [3], -7.8%; in assay [4], -18.1%; in assay [5], -5.65%; in assay [6], -9.1%.

As for `NC(CS)C(=O)NCCNCCNc1ccc(NCCNCCNC(=O)C(N)CS)c2c1C(=O)c1c(O)ccc(O)c1C2=O` (centres undefined), the growth inhibition in assay [1] is -30.4%; in assay [2] it was -12.4%; in assay [3] it was 2.1%; in assay [4], -0.85%; in assay [5], -10.5%; in assay [6] it was -12.7%.

`COc1cc(C(=O)N2CCCCCCC2)cc(OC)c1OC`: the growth inhibition is -13.8% in assay [1]; 38.5% in assay [2]; 10.9% in assay [3]; -19.7% in assay [4]; 28.7% in assay [5]; -6.45% in assay [6].

Regarding `CCOC(=O)c1c(O)c(Cc2ccccc2)c(=O)n2c1[nH]c1cc(C)c(C)cc12`, the growth inhibition in assay [1] is 26.6%; in assay [2], 26.2%; in assay [3] it was 12.2%; in assay [4], 15.5%; in assay [5], -0.95%; in assay [6] it was -1%.

For the compound `OCCN(CCO)c1ccc2c(c1)Cc1cc(Br)ccc1-2`, the growth inhibition in assay [1] was 1.25%; in assay [2], 6%; in assay [3], -4.35%; in assay [4] it was -2.7%; in assay [5], 22.5%; in assay [6], 5.15%.

As to `O=C(/C=C/c1ccc(OCCCOc2ccc(/C=C/C(=O)c3ccccc3)cc2)cc1)c1ccccc1`, the growth inhibition in assay [1] was 14.3%; in assay [2], -18.1%; in assay [3] it was -4.25%; in assay [4] it was -57%; in assay [5] it was -37.9%; in assay [6], -10.5%.

For the compound `Cc1c2ccccc2nc(CS(=O)c2ccccc2)[n+]1[O-]` (centres undefined), the growth inhibition in assay [1] was -8.8%; in assay [2], 21.9%; in assay [3], 20.1%; in assay [4], -36.4%; in assay [5] it was 16.8%; in assay [6], 20.2%.

For the compound `CN(C)CCCN1c2ccccc2Sc2cnccc21`, the growth inhibition in assay [1] is 7.6%; in assay [2] it was -8.2%; in assay [3], -0.2%; in assay [4] it was -0.05%; in assay [5], -1.45%; in assay [6] it was 15.3%.

Take `CCc1cccc(C(=O)NCCN(C)C)c1[N+](=O)[O-]`: the growth inhibition is -10.4% in assay [1]; -17.9% in assay [2]; -12.2% in assay [3]; 22% in assay [4]; -11.9% in assay [5]; -5% in assay [6].

`O=C1C(=O)c2ccccc2C(O)=C1CN(CCO)CCO`: the growth inhibition in assay [1] is 10.8%; in assay [2] it was 19.8%; in assay [3] it was 24.2%; in assay [4], -8.25%; in assay [5] it was 23.4%; in assay [6], 26.2%.

For `CC(=O)OCC1OC(N2C(S)=C(C#N)C(c3ccco3)C(C(C)=O)=C2c2ccccc2)C(OC(C)=O)C(OC(C)=O)C1OC(C)=O` (centres undefined), the growth inhibition in assay [1] is 21.4%; in assay [2], 15.4%; in assay [3], -0.25%; in assay [4], -7.4%; in assay [5] it was -19.4%; in assay [6], -6.15%.

Consider `COc1cccc(/C=C2/C(=O)N(c3ccc([N+](=O)[O-])cc3)N=C2C)c1`, for which the growth inhibition is 34.5% in assay [1]; 5.1% in assay [2]; 37.9% in assay [3]; 11.9% in assay [4]; 14.3% in assay [5]; 43.9% in assay [6].

Take `Cc1ccc(S(=O)(=O)Oc2c(Br)cc(-c3ccccc3)cc2Br)cc1`: the growth inhibition in assay [1] is 27.9%; in assay [2] it was 3.4%; in assay [3], 13.5%; in assay [4] it was 6.65%; in assay [5], -12.4%; in assay [6], 18.6%.

Consider `CC[C@H](O)[C@H](C)C=C1SCCCS1`, for which the growth inhibition is -14.3% in assay [1]; -42.2% in assay [2]; 19.9% in assay [3]; 25.1% in assay [4]; -43.8% in assay [5]; -43.6% in assay [6].

As for `CCOC(=O)c1[nH]c(Cc2[nH]c(C(=O)OCC)c(CC)c2C)c(C)c1CC`, the growth inhibition is 7.8% in assay [1]; -1.1% in assay [2]; -4.75% in assay [3]; -3.65% in assay [4]; -4.7% in assay [5]; 24.2% in assay [6].

Regarding `CC12CCC(=O)[C@@]1(C)CCCC2=O` (some centres undefined), the growth inhibition in assay [1] is -13%; in assay [2], 5%; in assay [3], -23.1%; in assay [4], 6.8%; in assay [5], -6.9%; in assay [6], 5.05%.

With `CC(C)(C)n1c(=O)n(C(=O)C(Cl)(Cl)Cl)n(C(=O)C(Cl)(Cl)Cl)c1=O`, the growth inhibition in assay [1] was -13.8%; in assay [2], -16.6%; in assay [3] it was -14.6%; in assay [4] it was 19.1%; in assay [5] it was -10.3%; in assay [6] it was -4.45%.

As for `CCCCc1ccc2[n+](c1)C(C(=O)OCC)=PC2` (centres undefined), the growth inhibition in assay [1] is -18.1%; in assay [2], -36.8%; in assay [3], -21.4%; in assay [4], -18.9%; in assay [5], -19.9%; in assay [6] it was -11.9%.

With `Brc1ccc2c[n+]3ccccc3cc2c1`, the growth inhibition is 11.9% in assay [1]; 7.35% in assay [2]; 12% in assay [3]; -31.9% in assay [4]; 24.2% in assay [5]; 9.4% in assay [6].

As to `COc1cc(NS(C)(=O)=O)ccc1Nc1c2ccc(N(C)C)cc2nc2cc(N(C)C)ccc12`, the growth inhibition in assay [1] was 29.1%; in assay [2], -4.8%; in assay [3], 1.05%; in assay [4], 6.7%; in assay [5], -8.6%; in assay [6], -9.85%.

Take `Cc1ccc(-n2cc(-c3ccc(Cl)cc3)c3c2N=CN2NC(c4cccs4)=NC32)cc1` (centres undefined): the growth inhibition in assay [1] was -32.8%; in assay [2], -5.8%; in assay [3], -18.9%; in assay [4], 5.5%; in assay [5] it was -16.7%; in assay [6], -17.3%.

For the compound `O=C(c1ccncc1)C(C(c1ccccc1)N1CCOCC1)N1CCOCC1` (centres undefined), the growth inhibition was 25.8% in assay [1]; 8.25% in assay [2]; 34% in assay [3]; 39.5% in assay [4]; 13.6% in assay [5]; 4.4% in assay [6].

Consider `CCCCCCSCCO`, for which the growth inhibition is -13.2% in assay [1]; -35% in assay [2]; -11.9% in assay [3]; 23.6% in assay [4]; -30.9% in assay [5]; 2.55% in assay [6].

Regarding `c1ccc(CCn2c(-c3ccccn3)nc3ccccc32)nc1`, the growth inhibition in assay [1] is 13.2%; in assay [2] it was -4.25%; in assay [3] it was 18.1%; in assay [4] it was -24.5%; in assay [5], 15.5%; in assay [6], 7.95%.

Regarding `C#CC1(O)c2ccccc2C(=O)c2ccccc21`, the growth inhibition in assay [1] was -1.05%; in assay [2], -7.85%; in assay [3], -7.65%; in assay [4], -7.35%; in assay [5], 6.7%; in assay [6], -2.35%.

`C(CCN1CCOCC1)CN1CCOCC1`: the growth inhibition was -3.4% in assay [1]; 4.5% in assay [2]; 0.45% in assay [3]; -4.1% in assay [4]; -10.7% in assay [5]; 1.15% in assay [6].

For the compound `CC(C)CCOC(=S)S`, the growth inhibition in assay [1] is 35.2%; in assay [2], 17.9%; in assay [3], -22.6%; in assay [4], -5.8%; in assay [5], 34.2%; in assay [6], -38.4%.

As for `COc1cc2c(cc1OC)C(c1c(Cl)cccc1Cl)=NCC2`, the growth inhibition was 13.1% in assay [1]; 10% in assay [2]; 41.4% in assay [3]; 4.25% in assay [4]; 42.6% in assay [5]; 12.7% in assay [6].

For the compound `CCOC(=O)c1ccc(C#N)cc1`, the growth inhibition in assay [1] is -8%; in assay [2], -57.3%; in assay [3], -11.2%; in assay [4] it was -7.6%; in assay [5], -15.7%; in assay [6] it was 5.45%.

Take `COc1cc2c(c(OC)c1OC)-c1ccc(S(C)(=O)=O)c(=O)cc1[C@@H](NC(C)=O)CC2`: the growth inhibition in assay [1] was 3.25%; in assay [2], -7.1%; in assay [3], 3.2%; in assay [4], 4.7%; in assay [5], -35%; in assay [6], -44.4%.

In the case of `COC(=O)/C(=N/O)C(C(=O)C=C(C)C)C(=O)C(=O)Nc1nc2ccc([N+](=O)[O-])cc2s1` (centres undefined), the growth inhibition is 18% in assay [1]; -4.55% in assay [2]; 10% in assay [3]; -58.8% in assay [4]; 5.95% in assay [5]; 6.25% in assay [6].

`CC(O)(C(=O)O)C(NC(=O)c1ccccc1)C(=O)O` (centres undefined): the growth inhibition in assay [1] was 12.2%; in assay [2], 6.2%; in assay [3], -2.5%; in assay [4], 6.3%; in assay [5] it was 11.1%; in assay [6] it was 2.45%.

Turning to `Oc1ccccc1/C=N\c1nccs1`, the growth inhibition was 10.7% in assay [1]; 19.2% in assay [2]; 18.6% in assay [3]; 12.4% in assay [4]; 23.8% in assay [5]; 13.2% in assay [6].
